Assay results taken from PubChem BioAssay (NCI).
The panel holds about 79,000 compounds, 15% with a hit somewhere; the sample as a whole holds those more often. Active and inactive are the calls of the source. Rule as the data show it: active = growth inhibition above about 70%; inactive = the rest.

Experiments:
[1] = NCI Yeast Anticancer Drug Screen. Data for the rad52 strain (AID 147);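 also: 0% = growth of vehicle-treated control cultures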; details: S. cerevisiae rad52 mutant growth inhibition, active compounds read high
How it was run: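 Growth of repair-deficient yeast cells was compared between compound-treated and vehicle-treated cultures to give percent inhibition.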

[2] = NCI Yeast Anticancer Drug Screen. Data for the wt1 strain (AID 149);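 also: 0% = growth of vehicle-treated wt1 cultures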; details: S. cerevisiae wt1 strain (SPY 50644) growth inhibition, active compounds read high
How it was run: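 wt1 yeast, compound-treated; % growth inhibition vs vehicle control.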

[3] = NCI Yeast Anticancer Drug Screen. Data for the rad50EPP+ strain (AID 151);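 also: 0% = growth of vehicle-treated control cultures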; details: S. cerevisiae rad50 mutant strain, active compounds read high
How it was run: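 Measured: growth inhibition of rad50EPP+ yeast. Reference: vehicle-treated controls. Screen uses strains with defined genetic alterations in DNA damage repair or cell cycle control.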

[4] = NCI Yeast Anticancer Drug Screen. Data for the mgt1 strain (AID 153); details: S. cerevisiae mgt1 mutant growth inhibition, active compounds read high
How it was run: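 Compounds were applied to mgt1 mutant yeast, and growth was then compared against vehicle-treated control cultures to give percent inhibition.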

[5] = NCI Yeast Anticancer Drug Screen. Data for the rad50 strain (AID 155);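 also: 0% = growth of vehicle-only cultures of the same strain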; details: S. cerevisiae rad50 strain growth inhibition, active compounds read high
How it was run: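 Genetically altered yeast (DNA repair pathway); compound treatment; growth inhibition vs vehicle ctrl.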

[6] = NCI Yeast Anticancer Drug Screen. Data for the mec2-1 strain (AID 157); details: S. cerevisiae mec2-1 strain, active compounds read high
How it was run: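 Compounds were applied to mec2-1 yeast cells. Their growth was then compared with that of vehicle-treated cultures to give growth inhibition.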

[7] = NCI Yeast Anticancer Drug Screen. Data for the rad14 strain (AID 159);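 also: 0% = growth of vehicle-treated control cultures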; details: S. cerevisiae rad14 strain growth inhibition, active compounds read high
How it was run: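 Test compounds were applied to a repair-deficient yeast strain. Its growth was then compared with that of cultures given vehicle alone, and inhibition was expressed relative to those controls.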

[8] = NCI Yeast Anticancer Drug Screen. Data for the CLN2oe strain (AID 163);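 also: 0% = growth of vehicle-only control cultures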; details: S. cerevisiae CLN2oe strain, active compounds read high
How it was run: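 Cells of an engineered yeast line with disturbed cell-cycle regulation are treated with compound. Inhibition of growth is then calculated relative to the vehicle-treated reference.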

[9] = NCI Yeast Anticancer Drug Screen. Data for the cln2 rad14 strain (AID 165);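 also: 0% = growth equal to vehicle treated cultures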; details: S. cerevisiae cln2 rad14 strain, active compounds read high
How it was run: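 Strain: cln2 rad14 yeast, altered in cell cycle control and DNA damage repair. Read-out: growth inhibition vs vehicle.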

[10] = NCI Yeast Anticancer Drug Screen. Data for the bub3 strain (AID 167); details: S. cerevisiae bub3 mutant strain, active compounds read high
How it was run: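 Yeast carrying a defined mutation is treated with each compound, and growth is compared with that of vehicle-exposed cells to give inhibition.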

[11] = NCI Yeast Anticancer Drug Screen. Data for the wt2 strain (AID 169);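 also: 0% = growth of vehicle-treated yeast cultures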; details: S. cerevisiae wt2 strain growth inhibition, active compounds read high
How it was run: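 Growth of compound-treated yeast is measured and expressed as inhibition relative to vehicle-only controls.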

[12] = NCI Yeast Anticancer Drug Screen. Data for the mlh1 strain (AID 171);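 also: 0% = growth of vehicle-treated control cultures of the same strain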; details: S. cerevisiae mlh1 strain growth inhibition, active compounds read high
How it was run: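 Test agents were incubated with yeast bearing a defined DNA damage repair or cell cycle control alteration; values are growth inhibition normalised to vehicle-treated cultures.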

[13] = NCI Yeast Anticancer Drug Screen. Data for the sgs1 strain (AID 173);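 also: 0% = growth of vehicle-only control cultures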; details: S. cerevisiae sgs1 mutant, active compounds read high
How it was run: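 Strain with an altered DNA repair or cell cycle pathway exposed to compound. Growth then measured. Value = inhibition versus vehicle control.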

[14] = NCI Yeast Anticancer Drug Screen. Data for the mlh1 rad18 strain (AID 175); details: S. cerevisiae mlh1 rad18 strain growth inhibition, active compounds read high
How it was run: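 A repair-deficient yeast strain is exposed to test compound, and growth is scored relative to vehicle-treated controls.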

[15] = NCI Yeast Anticancer Drug Screen. Data for the rad18 strain (AID 177); details: S. cerevisiae rad18 mutant growth inhibition, active compounds read high
How it was run: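 DNA-repair-defective yeast; compound treatment; growth inhibition scored against vehicle.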

[16] = NCI Yeast Anticancer Drug Screen. Data for the sgs1 mgt1 strain (AID 161);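 also: 0% = growth of cultures given vehicle only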; details: S. cerevisiae sgs1 mgt1 strain, active compounds read high
How it was run: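 Growth of a repair-deficient yeast mutant was monitored after compound treatment and expressed as inhibition relative to vehicle-treated cultures.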

[17] = at 5.0 µM (retest, dose inferred, filed as 0.5)
[18] = at 50.0 µM (retest, dose inferred, filed as 5.0)

Measured: growth inhibition

Cc1ccc(Cl)c2[nH]c(-c3ccccc3)cc(=O)c12
inactive: [1]; at 1.2 µM -1% | [1]; at 3.7 µM -1% | [1]; at 11.0 µM 1% | [1]; at 33.0 µM 2% | [1]; at 100.0 µM 3% | [2]; at 1.2 µM -3% | [2]; at 3.7 µM -3% | [2]; at 11.0 µM -4% | [2]; at 33.0 µM -2% | [2]; at 100.0 µM 0% | [3]; at 1.2 µM 1% | [3]; at 3.7 µM 2% | [3]; at 11.0 µM 6% | [3]; at 33.0 µM 9% | [3]; at 100.0 µM 6% | [4]; at 1.2 µM -5% | [4]; at 3.7 µM -3% | [4]; at 11.0 µM 19% | [4]; at 33.0 µM -25% | [4]; at 100.0 µM -4% | [5]; at 1.2 µM -1% | [5]; at 3.7 µM 0% | [5]; [17] -10% | [5]; at 11.0 µM -29% | [5]; at 33.0 µM 0% | [5]; [18] 13% | [5]; at 50.0 µM 29.2% | [5]; at 100.0 µM 0% | [6]; at 1.2 µM 0% | [6]; at 3.7 µM -3% | [6]; [17] -11% | [6]; at 11.0 µM 0% | [6]; at 33.0 µM -2% | [6]; [18] 10% | [6]; at 50.0 µM 40.6% | [6]; at 100.0 µM 0% | [7]; at 1.2 µM -2% | [7]; at 3.7 µM -6% | [7]; at 11.0 µM -2% | [7]; at 33.0 µM -12% | [7]; at 100.0 µM 1% | [8]; at 1.2 µM 0% | [8]; at 3.7 µM -5% | [8]; at 11.0 µM -1% | [8]; at 33.0 µM -5% | [8]; at 100.0 µM 1% | [9]; [17] -9% | [9]; [18] -2% | [9]; at 50.0 µM 13.4% | [10]; at 1.2 µM -2% | [10]; at 3.7 µM -2% | [10]; [17] -17% | [10]; at 11.0 µM 7% | [10]; at 33.0 µM 0% | [10]; at 100.0 µM 2% | [11]; at 1.2 µM -2% | [11]; at 3.7 µM -1% | [11]; at 11.0 µM -1% | [11]; at 33.0 µM -1% | [11]; at 100.0 µM -1% | [12]; at 1.2 µM 0% | [12]; at 3.7 µM -2% | [12]; at 11.0 µM -4% | [12]; at 33.0 µM -2% | [12]; at 100.0 µM 0% | [13]; at 1.2 µM -3% | [13]; at 3.7 µM -4% | [13]; at 11.0 µM -4% | [13]; at 33.0 µM -3% | [13]; at 100.0 µM 0% | [14]; [17] -18% | [14]; at 50.0 µM 62.8% | [15]; at 1.2 µM -5% | [15]; at 3.7 µM -1% | [15]; at 11.0 µM -6% | [15]; at 33.0 µM -24% | [15]; at 100.0 µM 14%
active: [10]; [18] 93% | [10]; at 50.0 µM 72% | [14]; [18] 94%

CC(C)NC(=O)OCc1c(COC(=O)NC(C)C)c(-c2ccc(Cl)c(Cl)c2)n2c1CCC2
inactive: [1]; at 1.2 µM -38% | [1]; at 3.7 µM -28% | [1]; at 11.0 µM -19% | [1]; at 33.0 µM 1% | [1]; at 100.0 µM 68% | [2]; at 1.2 µM -38% | [2]; at 3.7 µM -34% | [2]; at 11.0 µM -45% | [2]; at 33.0 µM -32% | [2]; at 100.0 µM 30% | [3]; at 1.2 µM -23% | [3]; at 3.7 µM -18% | [3]; at 11.0 µM -5% | [3]; at 33.0 µM -18% | [3]; at 100.0 µM -4% | [4]; at 1.2 µM -60% | [4]; at 3.7 µM -48% | [4]; at 11.0 µM -59% | [4]; at 33.0 µM -39% | [5]; at 1.2 µM -35% | [5]; at 3.7 µM -29% | [5]; [17] 8% | [5]; at 11.0 µM -24% | [5]; at 33.0 µM 1% | [5]; [18] 44% | [5]; at 50.0 µM 58.6% | [5]; at 100.0 µM 63% | [6]; at 1.2 µM -71% | [6]; at 3.7 µM -61% | [6]; [17] -1% | [6]; at 11.0 µM -56% | [6]; at 33.0 µM -53% | [6]; [18] 8% | [6]; at 50.0 µM 47.6% | [6]; at 100.0 µM 47% | [7]; at 1.2 µM -33% | [7]; at 3.7 µM -26% | [7]; at 11.0 µM -30% | [7]; at 33.0 µM 10% | [16]; [17] 9% | [16]; at 50.0 µM 23% | [8]; at 1.2 µM 4% | [8]; at 3.7 µM 0% | [8]; at 11.0 µM 4% | [8]; at 33.0 µM 11% | [8]; at 100.0 µM 32% | [9]; [17] 23% | [9]; [18] 24% | [9]; at 50.0 µM 3.3% | [13]; at 1.2 µM -21% | [13]; at 3.7 µM -17% | [13]; at 11.0 µM -1% | [13]; at 33.0 µM 12% | [14]; [17] 13% | [14]; [18] 68% | [14]; at 50.0 µM 69.2% | [15]; at 1.2 µM -17% | [15]; at 3.7 µM 2% | [15]; at 11.0 µM 1% | [15]; at 33.0 µM 34%
active: [4]; at 100.0 µM 76% | [7]; at 100.0 µM 84% | [16]; [18] 72% | [13]; at 100.0 µM 80% | [15]; at 100.0 µM 84%
